{"source": "the supplement of paper PMC12282887", "experiment_in_all_cases": "promoter activity interaction Z-score (Lux/OD deviation from empty-vector control); higher = stronger promoter induction by the compound", "key": {"[1]": {"system": "E. coli BW25113 acrABp lux reporter", "in_short": "(§1)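 E. coli BW25113 luxCDABE reporter strains grew at 37°C in 40 µl LB Lennox in 384-well plates, with OD600 and luminescence read every 30 min for 12 h. After integration over 0–8 h for wild type or 1–9 h for deletion strains, wells under 10% of the median growth value were removed. Each score is the Z-transformed residual of growth-normalised luminescence fitted against a control.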"}, "[2]": {"system": "E. coli BW25113 micFp lux reporter", "in_short": "as §1"}, "[3]": {"system": "E. coli BW25113 ompFp lux reporter", "in_short": "as §1"}, "[4]": {"system": "E. coli BW25113 robp lux reporter", "in_short": "as §1"}, "[5]": {"system": "E. coli BW25113 soxSp lux reporter", "in_short": "as §1"}, "[6]": {"system": "E. coli BW25113 tolCp lux reporter", "in_short": "as §1"}, "[7]": {"conditions": "0.62 µg/ml, genetic background: wild type"}, "[8]": {"conditions": "0.62 µg/ml, genetic background: ΔmarA"}, "[9]": {"conditions": "0.62 µg/ml, genetic background: Δrob"}, "[10]": {"conditions": "0.62 µg/ml, genetic background: ΔsoxS"}, "[11]": {"conditions": "1.2 µg/ml, genetic background: wild type"}, "[12]": {"conditions": "1.2 µg/ml, genetic background: ΔmarA"}, "[13]": {"conditions": "1.2 µg/ml, genetic background: Δrob"}, "[14]": {"conditions": "1.2 µg/ml, genetic background: ΔsoxS"}, "[15]": {"conditions": "2.5 µg/ml, genetic background: wild type"}, "[16]": {"conditions": "2.5 µg/ml, genetic background: ΔmarA"}, "[17]": {"conditions": "2.5 µg/ml, genetic background: Δrob"}, "[18]": {"conditions": "2.5 µg/ml, genetic background: ΔsoxS"}, "[19]": {"conditions": "5 µg/ml, genetic background: wild type"}, "[20]": {"conditions": "5 µg/ml, genetic background: ΔmarA"}, "[21]": {"conditions": "5 µg/ml, genetic background: Δrob"}, "[22]": {"conditions": "5 µg/ml, genetic background: ΔsoxS"}}, "note": "± gives the standard deviation of the averaged measurements.", "data": [{"smiles": "CN[C@@H]1[C@H](O)[C@H](NC)[C@H]2O[C@@]3(O)C(=O)C[C@@H](C)O[C@H]3O[C@@H]2[C@H]1O", "note": "[Spectinomycin]", "values": [{"measurement": "promoter activity interaction Z-score", "setting": "[1]; [7]", "value": "-0.0967 ± 0.053"}, {"measurement": "promoter activity interaction Z-score", "setting": "[1]; [8]", "value": "0.63 ± 1.1"}, {"measurement": "promoter activity interaction Z-score", "setting": "[1]; [9]", "value": "-0.155 ± 0.22"}, {"measurement": "promoter activity interaction Z-score", "setting": "[1]; [10]", "value": "-0.229 ± 0.36"}, {"measurement": "promoter activity interaction Z-score", "setting": "[1]; [11]", "value": "0.0581 ± 0.015"}, {"measurement": "promoter activity interaction Z-score", "setting": "[1]; [12]", "value": "1.75 ± 0.53"}, {"measurement": "promoter activity interaction Z-score", "setting": "[1]; [13]", "value": "-0.245 ± 0.14"}, {"measurement": "promoter activity interaction Z-score", "setting": "[1]; [14]", "value": "0.468 ± 0.31"}, {"measurement": "promoter activity interaction Z-score", "setting": "[1]; [15]", "value": "-0.0145 ± 0.16"}, {"measurement": "promoter activity interaction Z-score", "setting": "[1]; [16]", "value": "0.746 ± 1"}, {"measurement": "promoter activity interaction Z-score", "setting": "[1]; [17]", "value": "-0.204 ± 0.38"}, {"measurement": "promoter activity interaction Z-score", "setting": "[1]; [18]", "value": "-0.222 ± 0.034"}, {"measurement": "promoter activity interaction Z-score", "setting": "[1]; [19]", "value": "0.0345 ± 0.34"}, {"measurement": "promoter activity interaction Z-score", "setting": "[1]; [20]", "value": "1.39 ± 0.42"}, {"measurement": "promoter activity interaction Z-score", "setting": "[1]; [21]", "value": "0.0966 ± 0.39"}, {"measurement": "promoter activity interaction Z-score", "setting": "[1]; [22]", "value": "0.99 ± 0.69"}, {"measurement": "promoter activity interaction Z-score", "setting": "[2]; [7]", "value": "0.0396 ± 0.21"}, {"measurement": "promoter activity interaction Z-score", "setting": "[2]; [8]", "value": "0.0233 ± 0.13"}, {"measurement": "promoter activity interaction Z-score", "setting": "[2]; [9]", "value": "0.0237 ± 0.29"}, {"measurement": "promoter activity interaction Z-score", "setting": "[2]; [10]", "value": "-0.0535 ± 0.0022"}, {"measurement": "promoter activity interaction Z-score", "setting": "[2]; [11]", "value": "0.102 ± 0.093"}, {"measurement": "promoter activity interaction Z-score", "setting": "[2]; [12]", "value": "-0.0481 ± 0.051"}, {"measurement": "promoter activity interaction Z-score", "setting": "[2]; [13]", "value": "-0.00303 ± 0.08"}, {"measurement": "promoter activity interaction Z-score", "setting": "[2]; [14]", "value": "0.208 ± 0.053"}, {"measurement": "promoter activity interaction Z-score", "setting": "[2]; [15]", "value": "0.0906 ± 0.13"}, {"measurement": "promoter activity interaction Z-score", "setting": "[2]; [16]", "value": "0.0124 ± 0.13"}, {"measurement": "promoter activity interaction Z-score", "setting": "[2]; [17]", "value": "-0.193 ± 0.016"}, {"measurement": "promoter activity interaction Z-score", "setting": "[2]; [18]", "value": "0.131 ± 0.081"}, {"measurement": "promoter activity interaction Z-score", "setting": "[2]; [19]", "value": "0.33 ± 0.19"}, {"measurement": "promoter activity interaction Z-score", "setting": "[2]; [20]", "value": "-0.0142 ± 0.091"}, {"measurement": "promoter activity interaction Z-score", "setting": "[2]; [21]", "value": "-0.115 ± 0.2"}, {"measurement": "promoter activity interaction Z-score", "setting": "[2]; [22]", "value": "0.467 ± 0.33"}, {"measurement": "promoter activity interaction Z-score", "setting": "[3]; [7]", "value": "0.543 ± 0.52"}, {"measurement": "promoter activity interaction Z-score", "setting": "[3]; [8]", "value": "0.58 ± 0.32"}, {"measurement": "promoter activity interaction Z-score", "setting": "[3]; [9]", "value": "0.8 ± 0.87"}, {"measurement": "promoter activity interaction Z-score", "setting": "[3]; [10]", "value": "0.0444 ± 0.43"}, {"measurement": "promoter activity interaction Z-score", "setting": "[3]; [11]", "value": "0.46 ± 0.84"}, {"measurement": "promoter activity interaction Z-score", "setting": "[3]; [12]", "value": "0.92 ± 1.9"}, {"measurement": "promoter activity interaction Z-score", "setting": "[3]; [13]", "value": "1.39 ± 1.6"}, {"measurement": "promoter activity interaction Z-score", "setting": "[3]; [14]", "value": "0.446 ± 0.44"}, {"measurement": "promoter activity interaction Z-score", "setting": "[3]; [15]", "value": "0.634 ± 0.23"}, {"measurement": "promoter activity interaction Z-score", "setting": "[3]; [16]", "value": "0.0667 ± 0.36"}, {"measurement": "promoter activity interaction Z-score", "setting": "[3]; [17]", "value": "0.00624 ± 0.23"}, {"measurement": "promoter activity interaction Z-score", "setting": "[3]; [18]", "value": "0.0301 ± 0.019"}, {"measurement": "promoter activity interaction Z-score", "setting": "[3]; [19]", "value": "1.76 ± 0.4"}, {"measurement": "promoter activity interaction Z-score", "setting": "[3]; [20]", "value": "3.2 ± 2"}, {"measurement": "promoter activity interaction Z-score", "setting": "[3]; [21]", "value": "1.79 ± 0.59"}, {"measurement": "promoter activity interaction Z-score", "setting": "[3]; [22]", "value": "1.52 ± 0.2"}, {"measurement": "promoter activity interaction Z-score", "setting": "[4]; [7]", "value": "0.57 ± 0.013"}, {"measurement": "promoter activity interaction Z-score", "setting": "[4]; [8]", "value": "0.679 ± 0.25"}, {"measurement": "promoter activity interaction Z-score", "setting": "[4]; [9]", "value": "0.28 ± 0.54"}, {"measurement": "promoter activity interaction Z-score", "setting": "[4]; [10]", "value": "0.0239 ± 0.071"}, {"measurement": "promoter activity interaction Z-score", "setting": "[4]; [11]", "value": "1.23 ± 0.055"}, {"measurement": "promoter activity interaction Z-score", "setting": "[4]; [12]", "value": "1.12 ± 1"}, {"measurement": "promoter activity interaction Z-score", "setting": "[4]; [13]", "value": "0.344 ± 1.1"}, {"measurement": "promoter activity interaction Z-score", "setting": "[4]; [14]", "value": "0.459 ± 0.35"}, {"measurement": "promoter activity interaction Z-score", "setting": "[4]; [15]", "value": "1.05 ± 0.45"}, {"measurement": "promoter activity interaction Z-score", "setting": "[4]; [16]", "value": "-0.18 ± 0.022"}, {"measurement": "promoter activity interaction Z-score", "setting": "[4]; [17]", "value": "-0.207 ± 0.35"}, {"measurement": "promoter activity interaction Z-score", "setting": "[4]; [18]", "value": "-0.519 ± 0.17"}, {"measurement": "promoter activity interaction Z-score", "setting": "[4]; [19]", "value": "1.2 ± 0.5"}, {"measurement": "promoter activity interaction Z-score", "setting": "[4]; [20]", "value": "1.72 ± 1.6"}, {"measurement": "promoter activity interaction Z-score", "setting": "[4]; [21]", "value": "0.387 ± 0.033"}, {"measurement": "promoter activity interaction Z-score", "setting": "[4]; [22]", "value": "0.464 ± 0.086"}, {"measurement": "promoter activity interaction Z-score", "setting": "[5]; [7]", "value": "-0.101 ± 0.17"}, {"measurement": "promoter activity interaction Z-score", "setting": "[5]; [8]", "value": "-0.203 ± 0.0084"}, {"measurement": "promoter activity interaction Z-score", "setting": "[5]; [9]", "value": "-0.117 ± 0.15"}, {"measurement": "promoter activity interaction Z-score", "setting": "[5]; [10]", "value": "-0.425 ± 0.2"}, {"measurement": "promoter activity interaction Z-score", "setting": "[5]; [11]", "value": "-0.0613 ± 0.16"}, {"measurement": "promoter activity interaction Z-score", "setting": "[5]; [12]", "value": "-0.366 ± 0.011"}, {"measurement": "promoter activity interaction Z-score", "setting": "[5]; [13]", "value": "-0.175 ± 0.039"}, {"measurement": "promoter activity interaction Z-score", "setting": "[5]; [14]", "value": "-0.141 ± 0.26"}, {"measurement": "promoter activity interaction Z-score", "setting": "[5]; [15]", "value": "-0.0221 ± 0.0045"}, {"measurement": "promoter activity interaction Z-score", "setting": "[5]; [16]", "value": "-0.26 ± 0.096"}, {"measurement": "promoter activity interaction Z-score", "setting": "[5]; [17]", "value": "-0.323 ± 0.11"}, {"measurement": "promoter activity interaction Z-score", "setting": "[5]; [18]", "value": "-0.283 ± 0.26"}, {"measurement": "promoter activity interaction Z-score", "setting": "[5]; [19]", "value": "0.172 ± 0.16"}, {"measurement": "promoter activity interaction Z-score", "setting": "[5]; [20]", "value": "-0.231 ± 0.12"}, {"measurement": "promoter activity interaction Z-score", "setting": "[5]; [21]", "value": "-0.25 ± 0.12"}, {"measurement": "promoter activity interaction Z-score", "setting": "[5]; [22]", "value": "-0.213 ± 0.14"}, {"measurement": "promoter activity interaction Z-score", "setting": "[6]; [7]", "value": "0.361 ± 0.53"}, {"measurement": "promoter activity interaction Z-score", "setting": "[6]; [8]", "value": "0.711 ± 0.34"}, {"measurement": "promoter activity interaction Z-score", "setting": "[6]; [9]", "value": "0.221 ± 0.16"}, {"measurement": "promoter activity interaction Z-score", "setting": "[6]; [10]", "value": "-0.376 ± 0.49"}, {"measurement": "promoter activity interaction Z-score", "setting": "[6]; [11]", "value": "-0.382 ± 0.52"}, {"measurement": "promoter activity interaction Z-score", "setting": "[6]; [12]", "value": "-0.763 ± 0.28"}, {"measurement": "promoter activity interaction Z-score", "setting": "[6]; [13]", "value": "-0.313 ± 0.84"}, {"measurement": "promoter activity interaction Z-score", "setting": "[6]; [14]", "value": "0.357 ± 0.55"}, {"measurement": "promoter activity interaction Z-score", "setting": "[6]; [15]", "value": "-0.207 ± 0.26"}, {"measurement": "promoter activity interaction Z-score", "setting": "[6]; [16]", "value": "-0.0988 ± 1.2"}, {"measurement": "promoter activity interaction Z-score", "setting": "[6]; [17]", "value": "-0.56 ± 0.75"}, {"measurement": "promoter activity interaction Z-score", "setting": "[6]; [18]", "value": "0.223 ± 0.16"}, {"measurement": "promoter activity interaction Z-score", "setting": "[6]; [19]", "value": "0.269 ± 0.23"}, {"measurement": "promoter activity interaction Z-score", "setting": "[6]; [20]", "value": "-0.244 ± 0.4"}, {"measurement": "promoter activity interaction Z-score", "setting": "[6]; [21]", "value": "-0.307 ± 0.99"}, {"measurement": "promoter activity interaction Z-score", "setting": "[6]; [22]", "value": "0.299 ± 0.054"}]}]}
